PubChem BioAssay AID1159580 (chemical genetic matrix, 2015)
Among all 5,500 compounds or so, about 2,000 (36%) were called active. Inconclusive results (about 18%) are left out. No stated cut-off is given here; in the data, active means normalized growth mostly below about 0.91 (no sharp cut-off); inconclusive means no clear call, values can overlap the other calls; inactive means mostly above about 0.92. The list shows a part of the results.

Assay: chemical genetic growth profiling, strain panel (AID 1159580);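 further: tested at 20 µM; growth read once vehicle control cultures reached saturation at 30 °C; 1 = growth at the plate median or of vehicle wells; lower values mean less growth of the strain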
Conditions: S. cerevisiae deletion strains, growth OD

Measured: normalized growth

O=Cc1ccccc1O[C@@H]1O[C@H](CO)[C@H](O)[C@@H](O)[C@H]1O
inactive: locus YHR030C, strain SLT2, active compounds read low 1.06 | locus YHR079C, strain IRE1, active compounds read low 1.06 | locus YJL095W, strain BCK1, active compounds read low 0.996 | locus YJR066W, strain TOR1, active compounds read low 0.99 | locus YLR113W, strain HOG1, active compounds read low 1.03 | locus YNL183C, strain NPR1, active compounds read low 0.992 | locus YOR231W, strain MKK1, active compounds read low 1.06 | locus YPL256C, strain CLN2, active compounds read low 1.06
